The text below walks through data of ChEMBL document CHEMBL3988442, “University of Dundee, Small-Polar-MMV Screening Library” (2021).

Holding throughout (set-up): scale not given: direction of the effect not stated beside the values
The target in test [1] is Protein translocase subunit SecA (Escherichia coli (strain K12)) (UniProt P10408). Put plainly: Assay to Identify E. coli SecA ATPase Inhibitors. The class given is functional. The note with it: 30 µM.
Test [2] deals with T1, Ubiquitin-activating enzyme e1, putative (Leishmania donovani (strain BPK282A1)) (UniProt E9BSI1).
T1 sequence (whole entry): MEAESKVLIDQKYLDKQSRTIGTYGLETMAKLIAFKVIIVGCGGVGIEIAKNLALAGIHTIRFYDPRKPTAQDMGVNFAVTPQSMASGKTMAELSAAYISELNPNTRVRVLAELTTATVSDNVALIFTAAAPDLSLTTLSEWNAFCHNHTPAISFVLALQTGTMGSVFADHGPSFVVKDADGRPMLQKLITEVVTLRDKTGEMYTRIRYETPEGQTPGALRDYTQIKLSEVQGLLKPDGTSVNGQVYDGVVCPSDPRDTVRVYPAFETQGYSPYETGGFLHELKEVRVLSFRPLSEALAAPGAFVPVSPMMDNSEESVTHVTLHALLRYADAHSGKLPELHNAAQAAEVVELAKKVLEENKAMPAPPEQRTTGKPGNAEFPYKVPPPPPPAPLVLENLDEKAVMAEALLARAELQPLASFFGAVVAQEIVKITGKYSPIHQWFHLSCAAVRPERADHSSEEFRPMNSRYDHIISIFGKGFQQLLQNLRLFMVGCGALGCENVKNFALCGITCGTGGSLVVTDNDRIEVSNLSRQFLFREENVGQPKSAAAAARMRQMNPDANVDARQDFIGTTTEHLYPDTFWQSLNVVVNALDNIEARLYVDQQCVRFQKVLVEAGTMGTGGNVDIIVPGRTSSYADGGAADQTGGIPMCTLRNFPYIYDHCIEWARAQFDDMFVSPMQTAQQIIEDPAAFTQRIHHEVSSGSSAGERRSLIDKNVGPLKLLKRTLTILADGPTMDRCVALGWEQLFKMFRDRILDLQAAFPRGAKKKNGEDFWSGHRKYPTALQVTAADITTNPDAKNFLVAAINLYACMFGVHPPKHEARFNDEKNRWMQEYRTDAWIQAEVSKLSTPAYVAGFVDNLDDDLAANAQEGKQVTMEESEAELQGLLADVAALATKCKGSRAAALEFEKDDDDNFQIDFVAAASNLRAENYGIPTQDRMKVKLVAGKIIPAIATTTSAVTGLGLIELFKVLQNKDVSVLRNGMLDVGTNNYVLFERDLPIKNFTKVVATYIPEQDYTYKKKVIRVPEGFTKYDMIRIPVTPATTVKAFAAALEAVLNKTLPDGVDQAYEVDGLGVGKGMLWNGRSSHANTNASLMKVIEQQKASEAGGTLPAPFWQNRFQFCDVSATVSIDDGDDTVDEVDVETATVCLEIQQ
Put plainly: Leishmania donovani Ubiquitin Activating Enzyme (LdE1). The class given is functional. Particulars: 30 µM.

The target of test [3] is AMP-activated protein kinase, AMPK (Homo sapiens) (UniProt P54646+O43741+P54619+Q9UGJ0+Q9Y478+Q13131+Q9UGI9). Put plainly: AMP-dependent Kinase enzyme assay. An in vitro enzyme assay that detects ADP turnover that is directly proportional to AMPK activity. This uses naive AMPK that is activated during the assay with MK-8722. Particulars: 30 µM. Type of test: functional.

Test [4] concerns the target Sialic acid-binding Ig-like lectin 9 (Homo sapiens) (UniProt Q9Y336). The test can be described thus: Hs-Siglec9 ALPHAscreen SOP 20170721. The note with it: 10 µM. For orientation: In Alpha technology, singlet oxygen from a donor bead excites a nearby acceptor bead.
The next test concerns Trypanosoma cruzi. The test can be described thus: Trypanosoma cruzi phosphomannomutase and mannose-1-phosphate guanylyltransferase assay. The class given is functional. Particulars: 10 µM.
Test [5] has as its target T2, Arginase-2, mitochondrial (Homo sapiens) (UniProt P78540).
T2 sequence (whole entry): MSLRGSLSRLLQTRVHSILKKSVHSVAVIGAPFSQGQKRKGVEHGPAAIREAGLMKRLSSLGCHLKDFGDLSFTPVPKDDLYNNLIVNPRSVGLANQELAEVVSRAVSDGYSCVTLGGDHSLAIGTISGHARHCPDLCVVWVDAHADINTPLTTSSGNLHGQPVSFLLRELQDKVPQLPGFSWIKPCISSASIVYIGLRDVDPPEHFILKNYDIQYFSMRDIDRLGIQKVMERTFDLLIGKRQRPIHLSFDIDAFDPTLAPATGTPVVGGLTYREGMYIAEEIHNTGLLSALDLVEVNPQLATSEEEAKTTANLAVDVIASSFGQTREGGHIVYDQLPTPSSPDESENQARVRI
The test can be described thus: in vitro enzyme assay to detect the production of urea directly proportional to the activity of Arginase II. Note: in the data most compounds retested in dose-response had high values. The class given is functional. The note with it: 33.3 µM.

Test [6] concerns the target T3, Proteasome subunit beta (Trypanosoma cruzi) (UniProt O96673).
T3 sequence (whole entry): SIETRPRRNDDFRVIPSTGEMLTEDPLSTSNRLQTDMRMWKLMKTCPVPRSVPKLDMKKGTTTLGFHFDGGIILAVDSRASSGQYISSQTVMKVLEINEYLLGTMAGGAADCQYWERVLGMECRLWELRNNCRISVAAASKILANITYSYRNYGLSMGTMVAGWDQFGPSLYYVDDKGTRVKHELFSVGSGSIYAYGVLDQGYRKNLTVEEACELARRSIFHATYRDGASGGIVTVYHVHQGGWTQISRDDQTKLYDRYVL
Put plainly: Trypanosoma cruzi proteasome chymotrypsin-like activity (TcProtChymo) assay. Note: in the data most compounds retested in dose-response had high values. Type of test: functional. The note with it: 9.37 µM.

For the next test, the species on record is Homo sapiens. The test can be described thus: To identify inhibition of the IFN signalling (Jak-Stat) pathway via expression of an eGFP reporter gene under the control of an IFN-stimulated response element (ISRE) containing MxA promoter. The class given is functional. The note with it: 30 µM.
Test [7] addresses T4, Tyrosyl-tRNA synthetase, putative (Trypanosoma cruzi (strain CL Brener)) (UniProt Q4DSP6).
T4 sequence (whole entry): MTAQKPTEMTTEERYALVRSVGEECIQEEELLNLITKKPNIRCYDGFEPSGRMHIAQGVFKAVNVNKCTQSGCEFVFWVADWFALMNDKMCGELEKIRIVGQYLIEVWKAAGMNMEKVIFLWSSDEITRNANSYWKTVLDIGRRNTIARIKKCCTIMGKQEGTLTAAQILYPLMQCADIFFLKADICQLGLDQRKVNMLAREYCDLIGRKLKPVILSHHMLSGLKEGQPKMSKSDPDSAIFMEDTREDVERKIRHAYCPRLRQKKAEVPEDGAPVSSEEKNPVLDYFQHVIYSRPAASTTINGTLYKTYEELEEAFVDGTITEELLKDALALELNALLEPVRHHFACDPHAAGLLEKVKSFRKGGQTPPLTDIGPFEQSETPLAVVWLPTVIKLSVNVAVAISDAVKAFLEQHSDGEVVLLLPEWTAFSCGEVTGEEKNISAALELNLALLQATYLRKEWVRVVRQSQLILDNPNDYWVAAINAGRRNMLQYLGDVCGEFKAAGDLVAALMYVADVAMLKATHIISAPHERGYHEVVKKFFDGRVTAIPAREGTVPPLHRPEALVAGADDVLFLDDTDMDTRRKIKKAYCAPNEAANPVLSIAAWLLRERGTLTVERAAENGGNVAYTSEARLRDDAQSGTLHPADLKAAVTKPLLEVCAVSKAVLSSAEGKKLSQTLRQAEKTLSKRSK
Put plainly: Trypanosoma cruzi tyrosyl tRNA synthetase (TcYRS) _High Tyrosine SOP. Note: in the data most compounds retested in dose-response had high values. Type of test: functional. The note with it: 30 µM.

The target in test [8] is T4, Tyrosyl-tRNA synthetase, putative (Trypanosoma cruzi (strain CL Brener)). The test can be described thus: Trypanosoma cruzi tyrosyl tRNA synthetase (TcYRS) SOP. The class given is functional. Particulars: 30 µM.
Test [9] has as its target Chromo domain-containing protein 1 (Saccharomyces cerevisiae (strain ATCC 204508 / S288c) (Baker's yeast)) (UniProt P32657). Put plainly: ScCHD-1 Enzyme Inhibition Assay. Note: in the data most compounds retested in dose-response had high values. Type of test: functional. Particulars: 30 µM.

Molecules are shown by their SMILES. For some of these results: Measured potencies and affinities stand elsewhere.

Protein translocase subunit SecA (Escherichia coli (strain K12)), sequence (P10408 whole entry): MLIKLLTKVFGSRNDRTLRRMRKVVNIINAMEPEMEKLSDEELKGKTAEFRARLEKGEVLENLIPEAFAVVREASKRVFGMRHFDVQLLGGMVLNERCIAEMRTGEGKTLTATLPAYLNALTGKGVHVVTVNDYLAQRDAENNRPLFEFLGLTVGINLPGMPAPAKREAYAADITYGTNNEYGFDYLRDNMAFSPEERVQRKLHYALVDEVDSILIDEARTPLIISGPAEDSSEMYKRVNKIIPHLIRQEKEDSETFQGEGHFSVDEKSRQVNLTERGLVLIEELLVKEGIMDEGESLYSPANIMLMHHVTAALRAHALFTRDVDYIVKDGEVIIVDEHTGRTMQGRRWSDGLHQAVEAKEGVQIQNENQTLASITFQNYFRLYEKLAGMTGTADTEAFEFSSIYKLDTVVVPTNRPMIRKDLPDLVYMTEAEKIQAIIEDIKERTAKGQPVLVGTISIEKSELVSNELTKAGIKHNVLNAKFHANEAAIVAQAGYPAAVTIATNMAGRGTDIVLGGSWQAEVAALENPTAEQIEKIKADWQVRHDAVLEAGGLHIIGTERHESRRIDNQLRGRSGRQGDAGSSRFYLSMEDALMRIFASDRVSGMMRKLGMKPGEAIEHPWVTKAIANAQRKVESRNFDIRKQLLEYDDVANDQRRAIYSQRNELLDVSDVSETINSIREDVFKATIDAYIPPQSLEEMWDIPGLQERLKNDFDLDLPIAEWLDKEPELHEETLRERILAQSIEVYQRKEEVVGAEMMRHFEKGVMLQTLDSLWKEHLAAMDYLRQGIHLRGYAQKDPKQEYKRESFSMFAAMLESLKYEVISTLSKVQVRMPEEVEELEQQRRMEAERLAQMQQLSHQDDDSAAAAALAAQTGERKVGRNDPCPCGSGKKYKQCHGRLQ
Sialic acid-binding Ig-like lectin 9 (Homo sapiens), sequence (Q9Y336 whole entry): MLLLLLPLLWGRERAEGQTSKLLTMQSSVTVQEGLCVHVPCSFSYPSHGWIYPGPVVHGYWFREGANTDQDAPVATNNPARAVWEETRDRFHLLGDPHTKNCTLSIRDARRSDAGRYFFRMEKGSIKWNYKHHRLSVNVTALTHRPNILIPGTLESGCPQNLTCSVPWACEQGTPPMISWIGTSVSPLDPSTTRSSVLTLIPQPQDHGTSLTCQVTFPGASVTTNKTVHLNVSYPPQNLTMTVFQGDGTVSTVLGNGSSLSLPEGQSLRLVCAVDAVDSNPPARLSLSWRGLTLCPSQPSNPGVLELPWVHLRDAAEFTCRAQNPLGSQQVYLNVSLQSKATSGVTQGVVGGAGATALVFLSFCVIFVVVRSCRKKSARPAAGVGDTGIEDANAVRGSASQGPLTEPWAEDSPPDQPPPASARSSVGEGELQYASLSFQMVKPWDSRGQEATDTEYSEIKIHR
Chromo domain-containing protein 1 (Saccharomyces cerevisiae (strain ATCC 204508 / S288c) (Baker's yeast)), sequence (P32657 whole entry, the tested form may be a part): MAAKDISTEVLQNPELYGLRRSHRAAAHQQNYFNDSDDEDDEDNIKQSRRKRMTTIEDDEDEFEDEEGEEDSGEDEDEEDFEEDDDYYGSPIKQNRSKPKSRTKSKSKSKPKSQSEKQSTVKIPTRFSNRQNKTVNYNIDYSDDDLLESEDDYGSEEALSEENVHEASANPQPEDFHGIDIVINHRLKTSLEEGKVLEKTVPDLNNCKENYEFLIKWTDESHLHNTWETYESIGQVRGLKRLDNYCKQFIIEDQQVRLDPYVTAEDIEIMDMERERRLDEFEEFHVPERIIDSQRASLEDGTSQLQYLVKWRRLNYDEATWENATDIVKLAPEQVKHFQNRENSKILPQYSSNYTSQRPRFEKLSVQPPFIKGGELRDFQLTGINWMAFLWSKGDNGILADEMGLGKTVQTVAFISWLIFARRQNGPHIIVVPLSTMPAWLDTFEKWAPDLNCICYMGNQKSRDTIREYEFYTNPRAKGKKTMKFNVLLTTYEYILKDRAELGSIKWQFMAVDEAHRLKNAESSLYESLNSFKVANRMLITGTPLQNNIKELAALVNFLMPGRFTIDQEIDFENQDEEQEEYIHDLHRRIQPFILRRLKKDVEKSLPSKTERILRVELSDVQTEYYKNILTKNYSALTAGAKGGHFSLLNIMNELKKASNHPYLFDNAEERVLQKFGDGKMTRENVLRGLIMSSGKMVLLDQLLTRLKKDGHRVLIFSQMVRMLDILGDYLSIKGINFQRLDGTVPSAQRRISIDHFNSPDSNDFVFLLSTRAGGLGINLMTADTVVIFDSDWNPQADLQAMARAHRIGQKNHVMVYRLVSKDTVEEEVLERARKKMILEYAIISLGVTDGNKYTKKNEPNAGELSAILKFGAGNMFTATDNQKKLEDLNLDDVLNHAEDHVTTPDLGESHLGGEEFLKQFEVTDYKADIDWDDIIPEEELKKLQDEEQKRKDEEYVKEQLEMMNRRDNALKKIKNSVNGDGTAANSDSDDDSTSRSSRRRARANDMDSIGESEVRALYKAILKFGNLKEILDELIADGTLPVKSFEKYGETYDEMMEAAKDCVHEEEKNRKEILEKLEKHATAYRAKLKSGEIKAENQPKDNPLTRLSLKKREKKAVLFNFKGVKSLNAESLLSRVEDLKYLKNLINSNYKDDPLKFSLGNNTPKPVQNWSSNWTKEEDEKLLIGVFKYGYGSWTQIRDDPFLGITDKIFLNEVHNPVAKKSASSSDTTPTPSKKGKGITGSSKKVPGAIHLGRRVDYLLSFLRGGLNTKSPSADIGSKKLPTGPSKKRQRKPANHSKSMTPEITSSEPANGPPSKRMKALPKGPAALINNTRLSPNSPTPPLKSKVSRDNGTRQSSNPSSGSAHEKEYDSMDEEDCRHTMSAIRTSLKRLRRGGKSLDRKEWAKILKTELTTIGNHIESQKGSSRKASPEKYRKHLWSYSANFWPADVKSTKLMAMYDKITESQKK

Regarding `CCN1CCN(C(=O)c2cnn(-c3ccccc3Cl)c2)CC1`, the Percent Effect in test [1] was -4.44%; in test [2], 5.41%; in [3], -8.79%; in test [4] it was 9.91%; in the test on Trypanosoma cruzi, -2.36%; in test [5], -1.6%. Besides, the Percent Effect is 1.62% in test [6]; 10.3% in the test listed under Homo sapiens; 10.3% in [7]; 13.6% in [8]; -7.79% in test [9].
With `Cc1ccc(C(=O)N2C[C@@H]3COC[C@]3(COc3cccnc3)C2)cn1`, the Percent Effect is 1.3% in test [1]; 18.9% in test [2]; 0.636% in test [3]; -16.3% in test [4]; 1.07% with Trypanosoma cruzi; 7.33% in test [5]. Also, the Percent Effect in test [6] was 13.3%; in the test filed under Homo sapiens, 30.2%; in test [7], 4.32%; in [8], 7.69%; in test [9], 4.76%.
As for `CC(C)NC(=O)COc1nc(C(C)(C)C)no1`, the Percent Effect in [1] was -4.03%; in test [2], 13.5%; in test [3], -3.54%; in test [4], 27.8%; with Trypanosoma cruzi it was 5.21%; in [5] it was 0.952%. In addition, the Percent Effect was 4.31% in test [6]; -3.96% in the test listed under Homo sapiens; -0.529% in [7]; 4.88% in [8]; -3.56% in test [9].
Take `COc1ccc(C(CO)NC(=O)Nc2cccnc2)cc1` (stereo unspecified): the Percent Effect in test [1] is -4.93%; in [2], -2.7%; in [3], -0.874%; in test [4], 3.21%; in the test with Trypanosoma cruzi, -3.86%; in [5], -3.81%. Besides, the Percent Effect in test [6] was 10.9%; in the test listed under Homo sapiens it was 10.2%; in test [7], -0.529%; in test [8], -4.88%; in test [9] it was -2.24%.
As for `O=C(NCCNc1ccc(C(F)(F)F)cn1)c1cncc(Br)c1`, the Percent Effect was 1.84% in test [1]; 15.6% in test [2]; 50.8% in test [3]; -7% in [4]; -4.8% in the test on Trypanosoma cruzi; 3.58% in test [5]. Besides, the Percent Effect in test [6] was 12.5%; in the test listed under Homo sapiens, 27.5%; in [7], 13.3%; in [8] it was 30.6%; in [9] it was -20.7%.
In the case of `CN(c1ccncn1)C1CC2(CCN(C(=O)c3cccs3)C2)C1` (stereo unspecified), the Percent Effect is -5.11% in test [1]; 1.35% in [2]; 1.54% in test [3]; 8.09% in [4]; 2.96% in the test on Trypanosoma cruzi; -2.09% in test [5]. Further, the Percent Effect in [6] was 1.09%; in the test filed under Homo sapiens it was 11.6%; in test [7], -6.45%; in test [8], -6.49%; in test [9], -17.8%.
`CCS(=O)(=O)N1CCC(c2nnc(CN3CCOCC3)n2C)CC1`: the Percent Effect in test [1] is -3.22%; in test [2] it was 18.7%; in test [3] it was -2.94%; in test [4], 20%; in the test with Trypanosoma cruzi it was 3.8%; in test [5], 5.73%. Moreover, the Percent Effect was 14.5% in test [6]; 3.52% in the test listed under Homo sapiens; 9.29% in test [7]; 21% in test [8]; -5.76% in [9].
For the compound `O=C(NC1CCS(=O)(=O)C1)c1sccc1-c1ccc(F)cc1` (stereo unspecified), the Percent Effect in [1] was -6.43%; in test [2], 5.41%; in test [3] it was 2.1%; in test [4] it was -6.95%; in the test on Trypanosoma cruzi, -4.4%; in [5], -0.248%. Also, the Percent Effect in test [6] was 8.15%; in the test filed under Homo sapiens, -15.8%; in test [7], 0%; in test [8], 6.17%; in test [9], 11.7%.
As for `COCC1c2c(cnn2C)CCN1Cc1ccoc1` (stereo unspecified), the Percent Effect is -4.26% in test [1]; -2.7% in test [2]; 3.57% in test [3]; 2.05% in test [4]; -1.95% in the test with Trypanosoma cruzi; -1.67% in [5]. The Percent Effect in test [6] was 0.0845%; in the test listed under Homo sapiens it was -9.84%; in test [7], 0.99%; in [8], 3.66%; in [9], 2.42%.
As to `Cc1cc(C)n(CC2CCCCN2CC(=O)Nc2cccnc2)n1` (stereo unspecified), the Percent Effect in [1] is -6.69%; in test [2], 13.3%; in test [3] it was -13.7%; in [4], 36.3%; with Trypanosoma cruzi, 9.25%; in test [5], 12.5%. Further, the Percent Effect in test [6] was -1.74%; in the test listed under Homo sapiens, 6.67%; in test [7], 0.546%; in test [8], 16.1%; in test [9], -6.32%.
Regarding `Cc1ccccc1-c1cc(NC(=O)CC(C)C)n(CCO)n1`, the Percent Effect in [1] is -2.35%; in [2], 2.63%; in test [3], -11.8%; in test [4] it was 0.669%; in the test on Trypanosoma cruzi, -6.33%; in test [5], 2.37%. Besides, the Percent Effect was 5.46% in test [6]; 0.574% in the test listed under Homo sapiens; 3.19% in [7]; 5.2% in [8]; -3.67% in [9].
